Screening results deposited in PubChem by National Center for Advancing Translational Sciences (NCATS).
A selection: hits, their analogues and other compounds. The true share with any hit is near 0.77%.
LmPK inh: inhibitors of Leishmania mexicana pyruvate kinase; Q27686; AID 1721; actives 0.37% (n = 290,000); Potency, µM (series often up to 57.5 µM), for the others: at the top dose activity change, negative = inhibition, usual class: inhibitors; purified LmPK, Kinase-Glo ATP luminescence, 1 h; note: % is set by controls: 0 for no effect and ±100 for the full control effect
Target sequence (Q27686 whole entry, looked up): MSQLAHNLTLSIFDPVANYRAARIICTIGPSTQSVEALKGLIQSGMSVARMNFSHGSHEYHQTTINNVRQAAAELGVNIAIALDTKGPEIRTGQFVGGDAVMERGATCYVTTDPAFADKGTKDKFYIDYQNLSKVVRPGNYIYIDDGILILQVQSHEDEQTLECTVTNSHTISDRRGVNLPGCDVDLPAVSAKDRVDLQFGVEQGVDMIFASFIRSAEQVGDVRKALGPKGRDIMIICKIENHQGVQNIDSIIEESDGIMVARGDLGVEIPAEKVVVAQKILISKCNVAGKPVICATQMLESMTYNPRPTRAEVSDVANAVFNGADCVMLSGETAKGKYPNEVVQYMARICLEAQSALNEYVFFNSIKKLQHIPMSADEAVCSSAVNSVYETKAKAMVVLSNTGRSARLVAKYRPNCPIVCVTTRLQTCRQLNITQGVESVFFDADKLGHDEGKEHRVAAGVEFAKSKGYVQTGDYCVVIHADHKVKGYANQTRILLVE
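Purified LmPK (0.1 nM) with 0.5 mM PEP and 0.1 mM ADP in imidazole buffer pH 7.2 with MgCl2/KCl, 1 h at room temperature. ATP formed was read by luciferase luminescence and normalized to no-enzyme and uninhibited controls.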
NS1 function inh: inhibitors of influenza NS1 protein function | Potency, µM (highest dose often 46.1 µM), for inactives: at the top dose activity, positive = more growth | actives 0.4% (n = 270,000) | AID 2326; calls by dose curve; note: actives are rising curves; nearly all actives have a fitted effect of over 50% in size
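OD600 was taken as the measure of yeast growth restored by compound in an NS1-expressing S. cerevisiae strain. Cells had been washed out of glucose medium and diluted 1:100 into galactose -URA medium, pH 6.0.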
Tb PYK inh: T. brucei pyruvate kinase inhibition | AID 624173 | Potency, µM (titrated, usually from 76.8 µM), without a hit: at the highest dose activity, negative = inhibition, hits mostly inhibitors | Q57TT1 | actives 0.12% (n = 410,000) | TbPYK enzyme, Kinase-Glo Plus ATP luminescence, 45 min; note: % is set by controls: 0 for no effect and ±100 for the full control effect; nearly all actives have a fitted effect of over 50% in size
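Readout: single end-point luminescence (Kinase-Glo Plus, 10 min). Reaction conditions were TbPYK/substrate plus 130 uM ADP, 45 min at RT, pH 7.2 TEA buffer. No-enzyme wells served as controls, and data were normalized before concentration-response fitting.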
RE007 growth inh: less growth of the S. pombe RE007 Vpr strain; S. pombe RE007 Vpr strain, BacTiter-Glo ATP luminescence, 24 h; Potency, µM (doses to about 92.2 µM), without a hit: at the top dose activity change, negative = less growth, usual class: inhibitors; actives 0.21% (n = 360,000); AID 651644; active = well fitted falling curve with a large enough effect; inconclusive = small, poorly fitted or top-dose-only effect; inactive = no such curve, though single readings can be large or run the other way; note: % is set by controls: 0 for no effect and ±100 for the full control effect; nearly all actives have a fitted effect of over 50% in size
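Fission yeast RE007 carrying one integrated HIV-1 vpr copy, seeded at OD 0.01 in PMG+AL medium with 23 nL pinned compound. Grown 24 h at 30 degrees; viability read by BacTiter-Glo luminescence after 5 min.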
* = called active by the depositor; ? = inconclusive; / = not tested or not shown; [ ] = remark or other dose. Unless noted, calls come from the whole dose curve; as a rule, active = well fitted curve in the direction sought with a large enough effect; inconclusive = small, poorly fitted or top-dose-only effect, or another doubt; inactive = no such curve, though single readings can be large; an effect the other way counts as inactive or inconclusive. Potency is the fitted concentration of half-maximal effect.

SMILES	LmPK inh	NS1 function inh	Tb PYK inh	RE007 growth inh
FC(F)(F)c1ccc(/C=N/N2CCN(Cc3cccc4ccccc34)CC2)cc1	-6%	8%	-10%	5%
O=C1CN(C(=O)CSc2nc3cc(Cl)ccc3c(=O)n2Cc2ccccc2)c2ccccc2N1	-2%	?	-1%	-9%
N/C(=N\OC(=O)/C=C/c1ccccc1)c1ccccc1	14µM*	-184%	-5%	-10%
Cc1cccc(N=C2c3cc([N+](=O)[O-])ccc3-c3c2cc([N+](=O)[O-])cc3[N+](=O)[O-])c1	/	/	-1%	22µM*
CC(C(Sc1ccccc1N)c1ccccc1)[N+](=O)[O-] (stereo not drawn)	6%	-34%	25µM*	-29%
O=C(CSc1cccc[n+]1[O-])c1cc2ccccc2o1	21%	-198%	-12%	8.9µM*
CCCc1cc(-c2n[nH]c(=S)n2C(C)c2ccccc2)cs1 (stereo not drawn)	22µM*	-2%	-41%	4%
CCc1ccc(-n2c(Cc3ccccc3)n[nH]c2=S)cc1	-5%	11%	4µM*	-4%
COc1cccc(CNC(=O)Cn2c(=O)ccc3cc(S(=O)(=O)N4CCCC4)ccc32)c1	/	/	-3%	/
CN(C)CCOC1=Cc2ccccc2Sc2ccc(Cl)cc21	/	/	-4%	/
Cc1cc2ncc(C(=O)Nc3ccsc3C(=O)O)c(C)n2n1	25µM*	/	?	-17%
O=C(CCN1CCN(C(=O)c2ccccc2)CC1)c1ccc(Br)cc1	-2%	7%	0%	28µM*
N[C@H](Cc1c[nH]c2ccccc12)P(=O)(O)O	/	-3%	/	/
O=C1C=CC(=O)N1c1ccc2c(c1)C(NC(=O)C(F)(F)F)c1ccccc1-2 (stereo not drawn)	/	/	?	40µM*
CCO/N=C(\N)c1[nH]ncc1Br	3%	0%	4%	13%
COc1ccc(CNC(=O)c2ccc3c(c2)N(C)C(=O)CS3=O)cc1 (stereo not drawn)	17%	14µM*	-26%	-1%
CCCCCCCC1=Cc2ccccc2C(C(C(=O)OC)C(=O)OC)N1C(=O)OC (stereo not drawn)	-3%[11.5 µM]	/	/	/
Cn1c(=O)cc(OCCCC(=O)NCCN2CCN(c3ccccc3F)CC2)c2ccccc21	10%	-3%	4%	-6%
CCc1ccc(N2CSC3=C(C#N)C(c4cccs4)CC(=O)N3C2)cc1 (stereo not drawn)	-11%	-91%	?	-8%
C=CCOc1ccc2ccccc2c1/C=N/O	2%	-95%	4%	32µM*
O=[N+]([O-])c1ccc2c(c1)-c1ccccc1C2O (stereo not drawn)	/	/	16µM*	-2%
CC1(C)OC(=O)C(=Cc2ccc(-c3ccc(S(N)(=O)=O)cc3)o2)C(=O)O1	-1%	/	22µM*	9%
Cc1ccc(C(=O)Nc2ccc(Br)cc2)cc1S(=O)(=O)NCc1ccccc1	/	/	1%	/
Cc1cc(C)cc(-n2c(SCC(=O)N3CCC(C)CC3)nc3c([nH]c4ccccc43)c2=O)c1	/	/	4%	/
COc1ccc(S(=O)(=O)N2CCC(C(=O)N3CCOCC3)CC2)cc1	-1%	-15%	-9%	18%
SMILES	LmPK inh	NS1 function inh	Tb PYK inh	RE007 growth inh
CO/N=C(\C(=O)N[C@@H]1C(=O)N2C(C(=O)[O-])=C(C[n+]3cccc4c3CCC4)CS[C@H]12)c1csc(N)n1	/	/	-4%	/
CC(C)(C)C1CCc2c(sc(NC(=O)c3ccc(Cl)cc3)c2C(=O)NCc2ccco2)C1 (stereo not drawn)	/	/	0%	/
Cc1ccc(C(=O)O/N=C(\N)c2ccccn2)c(Cl)c1	?	-99%	14µM*	13µM*
N/C(=N\OC(=O)c1cc(Br)ccc1Cl)c1ccccn1	-18%	/	1%	-28%
CCN(CC)C(=O)c1ccc(NC(=O)c2cccc(F)c2)cc1	28µM*	-12%	-9%	4%
CC1C/C(=C/c2ccccn2)C(=O)/C(=C/c2ccccn2)C1 (stereo not drawn)	0%	/	3%	63µM*
CCn1nc(C)cc1-c1nnc(SCC(=O)Nc2ccccc2)n1CCCOC	-1%	5%	-1%	-12%
Cc1occc1C(=O)N/N=C/c1cccs1	14µM*	-8%	-17%	-20%
O=[N+]([O-])c1ccccc1S(=O)(=O)NCc1ccco1	5%	8%	-5%	0%
Cc1ccc(C(=O)Nc2ccc(Cl)cc2C(=O)c2ccccc2)cc1	/	/	0%	-10%
COC(=O)C1=C(C(=O)OC)C2OC1c1cc3ccccc3cc12	/	/	28µM*	35µM*
Cc1cccc(NC(=O)Cn2c(=O)nc(-c3ccccc3)c3ccccc32)c1C	/	/	0%	/
CC(/C=N/n1c(-c2cc(C)[nH]n2)n[nH]c1=S)=C\c1ccccc1	-14%	14%	5µM*	6%
Cc1oc(-c2cccs2)nc1CS(=O)CC(=O)NCCCOC(C)C (stereo not drawn)	-3%	7%	1%	11%
Cc1occc1C(=O)Nc1cccc2ccccc12	25µM*	-99%	-11%	?
CC(=O)C1=C(C)NC(SCC(=O)c2ccc(Cl)cc2)=C(C#N)C1CC(C)C (stereo not drawn)	-1%	-49%	-29%	28%
N#Cc1ccc(/C=C/C(=O)c2cccnc2)cc1	-4%	/	?	45µM*
Cc1cc(C)c2cc3c(N)c(C(=O)Nc4c(C)[nH]c(=O)[nH]c4=O)sc3nc2c1	1%	1.4µM*	-5%	3%
CCCCn1c(-c2ccc([N+](=O)[O-])cc2)n[nH]c1=S	?	-2%	1.1µM*	10%
Cn1cccc1/C=N/n1c(-c2ccc(C(C)(C)C)cc2)n[nH]c1=S	20µM*	-55%	?	13%
CCOc1ccc(NC(=O)Cn2c(=O)n(CCC(=O)NCCc3ccccc3)c(=O)c3ccccc32)cc1	/	/	-9%	/
Cc1cc(C)c(S(=O)(=O)NCC23C=CC(O2)C2C(=O)N(c4ccccc4)C(=O)C23)c(C)c1 (stereo not drawn)	3%	-103%	-20%	22µM*
O=C(CCN1CCCC1Cc1ccccc1)c1ccc2c(c1)OCCO2 (stereo not drawn)	6%	-222%	-6%	25µM*
c1c2c(cc3sc(N4CCOCC4)nc13)OCCO2	14µM*	-4%	?	?
Fc1ccc(/C=N/Nc2nccnc2Cl)cc1	?	-17%	?	-27%
SMILES	LmPK inh	NS1 function inh	Tb PYK inh	RE007 growth inh
O=C(CN1c2ccc(Br)cc2-c2ccccc2S1(=O)=O)N1CCCCC1	/	/	-3%	/
COc1ccc(C(=O)NNC(=O)c2ccccn2)cc1	1.3µM*	-27%	?	10µM*
Oc1ccc(CCc2n[nH]c(=S)n2-c2ccc(F)cc2)cc1	7.9µM*	-2%	?	11%
Cc1ccc(-c2nc(N)s[n+]2-c2ccccc2)cc1	32µM*	24%	?	3%
Cc1ccc(S(=O)(=O)N(Cc2ccccc2)c2ccccc2C(=O)NCc2ccco2)cc1	3%	-45%	-10%	15%
Cc1cccc(/C(N)=N/OC(=O)c2ccco2)c1	16µM*	-116%	-15%	?
CC(C)C(Cl)=NOC(=O)Nc1ccc(F)cc1	/	/	-9%	10µM*
CCCCc1cc(=O)oc2cc(C)cc(OCC(=O)N[C@@H](CSCc3ccccc3)C(=O)O)c12	-4%	30%	-2%	5%
CC(NCc1ccc(S(N)(=O)=O)cc1)C(=O)N1CCc2ccccc21 (stereo not drawn)	1%	14%	-1%	1%
CCSc1ccccc1C(=O)Nc1ccc(-c2nc3ccccc3s2)c(O)c1	/	/	-1%	/
CCCCCCCOC(=O)C1=C(C)Nc2ncnn2C1c1cccs1 (stereo not drawn)	5%	5%	-2%	-8%
O=C1C=CC(=Nc2ccc3c(c2)Cc2ccccc2-3)O1	/	/	-1%	28µM*
CCOC(=O)c1c(-c2ccccc2)nc2ccccn12	1%	-130%	0%	18µM*
